Reference: paper PMC11006913
Residue numbers refer to the chain shown, from its start.

Experiments:
Test in all cases: PBM; 200 nM protein, PBS
Conditions in all cases: dsDNA, one strand shown
NKX2-4 [1] = target: T1, NKX2-4 (Homo sapiens, UniProt Q9H2Z4 175-261, P217L)
T1 sequence: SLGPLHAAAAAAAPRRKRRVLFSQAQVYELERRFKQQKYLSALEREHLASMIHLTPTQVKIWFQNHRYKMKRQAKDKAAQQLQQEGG

NKX2-4 [2] = target: T2, NKX2-4 (Homo sapiens, UniProt Q9H2Z4 175-261, T231S)
T2 sequence: T1 sequence with L43P, T57S

NKX2-4 [3] = target: T3, NKX2-4 (Homo sapiens, UniProt Q9H2Z4 175-261)
T3 sequence: T1 sequence with L43P

NKX2-4 [4] = target: T4, NKX2-4 (Homo sapiens, UniProt Q9H2Z4 175-261, R246Q)
T4 sequence: T1 sequence with L43P, R72Q

| Sequence | binding signal (NKX2-4 [1]) | binding signal (NKX2-4 [2]) | binding signal (NKX2-4 [3]) | binding signal (NKX2-4 [4]) |
| --- | --- | --- | --- | --- |
| ACTCTTAT | 12.2 upbm affinity estimate (log intensity, higher = more binding, comparable within an allelic series) | 12.5 upbm affinity estimate (log intensity, higher = more binding, comparable within an allelic series) | 12.1 upbm affinity estimate (log intensity, higher = more binding, comparable within an allelic series) | 12.5 upbm affinity estimate (log intensity, higher = more binding, comparable within an allelic series) |
| ATTCTTGA | 11.5 upbm affinity estimate (log intensity, higher = more binding, comparable within an allelic series) | 11.7 upbm affinity estimate (log intensity, higher = more binding, comparable within an allelic series) | 11.2 upbm affinity estimate (log intensity, higher = more binding, comparable within an allelic series) | 11.7 upbm affinity estimate (log intensity, higher = more binding, comparable within an allelic series) |
| CTCAAGCA | 11.8 upbm affinity estimate (log intensity, higher = more binding, comparable within an allelic series) | 12.1 upbm affinity estimate (log intensity, higher = more binding, comparable within an allelic series) | 11.8 upbm affinity estimate (log intensity, higher = more binding, comparable within an allelic series) | 12.2 upbm affinity estimate (log intensity, higher = more binding, comparable within an allelic series) |
| CTACTTCA | 12.4 upbm affinity estimate (log intensity, higher = more binding, comparable within an allelic series) | 12.6 upbm affinity estimate (log intensity, higher = more binding, comparable within an allelic series) | 12.2 upbm affinity estimate (log intensity, higher = more binding, comparable within an allelic series) | 12.8 upbm affinity estimate (log intensity, higher = more binding, comparable within an allelic series) |
| CAAGCCAG | 9.67 upbm affinity estimate (log intensity, higher = more binding, comparable within an allelic series) | 9.62 upbm affinity estimate (log intensity, higher = more binding, comparable within an allelic series) | 9.56 upbm affinity estimate (log intensity, higher = more binding, comparable within an allelic series) | 9.73 upbm affinity estimate (log intensity, higher = more binding, comparable within an allelic series) |
| GAGTGCCA | 12.1 upbm affinity estimate (log intensity, higher = more binding, comparable within an allelic series) | 12.3 upbm affinity estimate (log intensity, higher = more binding, comparable within an allelic series) | 11.9 upbm affinity estimate (log intensity, higher = more binding, comparable within an allelic series) | 12.4 upbm affinity estimate (log intensity, higher = more binding, comparable within an allelic series) |
| CAAGAGGA | 12 upbm affinity estimate (log intensity, higher = more binding, comparable within an allelic series) | 12.3 upbm affinity estimate (log intensity, higher = more binding, comparable within an allelic series) | 12 upbm affinity estimate (log intensity, higher = more binding, comparable within an allelic series) | 12.4 upbm affinity estimate (log intensity, higher = more binding, comparable within an allelic series) |
| CTGCGTCC | 9.76 upbm affinity estimate (log intensity, higher = more binding, comparable within an allelic series) | 9.72 upbm affinity estimate (log intensity, higher = more binding, comparable within an allelic series) | 9.74 upbm affinity estimate (log intensity, higher = more binding, comparable within an allelic series) | 9.78 upbm affinity estimate (log intensity, higher = more binding, comparable within an allelic series) |
| GTCCCACA | 9.65 upbm affinity estimate (log intensity, higher = more binding, comparable within an allelic series) | 9.69 upbm affinity estimate (log intensity, higher = more binding, comparable within an allelic series) | 9.67 upbm affinity estimate (log intensity, higher = more binding, comparable within an allelic series) | 9.68 upbm affinity estimate (log intensity, higher = more binding, comparable within an allelic series) |
| CACTTTGA | 11.7 upbm affinity estimate (log intensity, higher = more binding, comparable within an allelic series) | 12 upbm affinity estimate (log intensity, higher = more binding, comparable within an allelic series) | 11.6 upbm affinity estimate (log intensity, higher = more binding, comparable within an allelic series) | 12 upbm affinity estimate (log intensity, higher = more binding, comparable within an allelic series) |
| AAAGAGGC | 11.7 upbm affinity estimate (log intensity, higher = more binding, comparable within an allelic series) | 11.9 upbm affinity estimate (log intensity, higher = more binding, comparable within an allelic series) | 11.6 upbm affinity estimate (log intensity, higher = more binding, comparable within an allelic series) | 11.9 upbm affinity estimate (log intensity, higher = more binding, comparable within an allelic series) |
| GTCAAGGA | 11.7 upbm affinity estimate (log intensity, higher = more binding, comparable within an allelic series) | 11.9 upbm affinity estimate (log intensity, higher = more binding, comparable within an allelic series) | 11.6 upbm affinity estimate (log intensity, higher = more binding, comparable within an allelic series) | 11.6 upbm affinity estimate (log intensity, higher = more binding, comparable within an allelic series) |
| GTACTCGA | 12.4 upbm affinity estimate (log intensity, higher = more binding, comparable within an allelic series) | 12.9 upbm affinity estimate (log intensity, higher = more binding, comparable within an allelic series) | 12.3 upbm affinity estimate (log intensity, higher = more binding, comparable within an allelic series) | 12.9 upbm affinity estimate (log intensity, higher = more binding, comparable within an allelic series) |
| ACGCCGCA | 9.67 upbm affinity estimate (log intensity, higher = more binding, comparable within an allelic series) | 9.65 upbm affinity estimate (log intensity, higher = more binding, comparable within an allelic series) | 9.64 upbm affinity estimate (log intensity, higher = more binding, comparable within an allelic series) | 9.74 upbm affinity estimate (log intensity, higher = more binding, comparable within an allelic series) |
| CGATCCCG | 9.54 upbm affinity estimate (log intensity, higher = more binding, comparable within an allelic series) | 9.56 upbm affinity estimate (log intensity, higher = more binding, comparable within an allelic series) | 9.59 upbm affinity estimate (log intensity, higher = more binding, comparable within an allelic series) | 9.65 upbm affinity estimate (log intensity, higher = more binding, comparable within an allelic series) |
| CCGGTCGC | 9.53 upbm affinity estimate (log intensity, higher = more binding, comparable within an allelic series) | 9.41 upbm affinity estimate (log intensity, higher = more binding, comparable within an allelic series) | 9.5 upbm affinity estimate (log intensity, higher = more binding, comparable within an allelic series) | 9.51 upbm affinity estimate (log intensity, higher = more binding, comparable within an allelic series) |
| AAAATGCG | 9.82 upbm affinity estimate (log intensity, higher = more binding, comparable within an allelic series) | 9.83 upbm affinity estimate (log intensity, higher = more binding, comparable within an allelic series) | 9.74 upbm affinity estimate (log intensity, higher = more binding, comparable within an allelic series) | 9.92 upbm affinity estimate (log intensity, higher = more binding, comparable within an allelic series) |
